# Inconclusive results are not listed. The source made the active and inactive calls. Unless noted, the call rests on the fitted dose curve; in most records, active means well fitted curve in the direction sought with a large enough effect in the repeat runs; inconclusive means weak or mixed curves; inactive means no such curve, though single readings can be large; an effect the other way counts as inactive or inconclusive.
# Molecular target: Estrogen receptor (Homo sapiens) (UniProt P03372)
# Assay: qHTS assay to identify small molecule agonists of the estrogen receptor alpha (ER-alpha) signaling pathway (AID 743075; calls by dose curve;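 further: HEK293 GripTite cells with ER-alpha and UAS-driven beta-lactamase reporter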)
# Details: HEK293 ER-alpha-UAS-bla, beta-lactamase FRET ratio, 18 h; series mostly up to 70.1 µM; activation: at the top concentration
# On the % scale 0 is the no-effect control and ±100 the full control effect.
# Chain of Estrogen receptor (Homo sapiens) (P03372 whole entry, looked up): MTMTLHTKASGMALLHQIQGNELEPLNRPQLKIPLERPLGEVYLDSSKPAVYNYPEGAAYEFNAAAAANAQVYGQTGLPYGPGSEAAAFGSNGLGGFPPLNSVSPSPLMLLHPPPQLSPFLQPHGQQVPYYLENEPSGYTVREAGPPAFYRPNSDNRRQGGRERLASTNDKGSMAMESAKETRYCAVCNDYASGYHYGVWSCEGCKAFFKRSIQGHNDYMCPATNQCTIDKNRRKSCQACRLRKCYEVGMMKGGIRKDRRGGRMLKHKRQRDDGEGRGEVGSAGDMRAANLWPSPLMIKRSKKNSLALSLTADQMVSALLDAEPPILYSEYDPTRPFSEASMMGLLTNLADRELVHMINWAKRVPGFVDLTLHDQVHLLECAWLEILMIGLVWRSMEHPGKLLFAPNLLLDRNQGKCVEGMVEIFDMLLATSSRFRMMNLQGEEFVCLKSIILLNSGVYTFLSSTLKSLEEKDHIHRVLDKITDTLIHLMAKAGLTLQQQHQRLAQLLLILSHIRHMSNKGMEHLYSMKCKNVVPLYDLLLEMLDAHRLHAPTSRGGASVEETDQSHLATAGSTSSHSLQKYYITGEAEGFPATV
row,Structure (SMILES),activation
1,COc1cc(S(=O)(=O)Nc2ccccc2)c(OC)cc1N,-2.19% (inactive)
2,COC(OC)OC,3.56% (inactive)
3,Nc1ccc(F)cc1,1.4% [at 79.1 µM] (inactive)
4,C=Cc1ccc(OC(C)=O)cc1,3.41% (inactive)

# Molecular target: Estrogen receptor (Homo sapiens) (UniProt P03372)
# Assay: qHTS assay to identify small molecule agonists of the estrogen receptor alpha (ER-alpha) signaling pathway using the BG1 cell line (AID 743079); further: nearly all actives have a fitted effect of over 20% in size
# Details: BG1Luc4E2 cells, ERE-luciferase agonist, 22 h; series mostly up to 70.3 µM; activation: at the top concentration
row,Structure (SMILES),activation
1,COc1cc(S(=O)(=O)Nc2ccccc2)c(OC)cc1N,-11.8% (inactive)
2,COC(OC)OC,7.71% (inactive)
3,Nc1ccc(F)cc1,4.77% [at 95 µM] (inactive)
4,C=Cc1ccc(OC(C)=O)cc1,2.66% (inactive)

# System: not listed separately
# Assay: qHTS assay to identify small molecule antagonists of the estrogen receptor alpha (ER-alpha) signaling pathway using the BG1 cell line (AID 743080; calls by dose curve;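 further: BG1 cells stimulated with 17beta-estradiol alongside compound; nearly all actives have a fitted effect of over 25% in size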)
# Details: BG1Luc4E2 ERE-luciferase antagonist mode, luminescence; series mostly up to 70.3 µM; activity change, negative = inhibition: at the top concentration
# In short: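 After 5 days in phenol-red-free 10% charcoal-stripped FBS medium, BG1-Luc-4E2 cells were seeded, left 24 h at 37 C, co-treated with compounds and 17beta-estradiol for 21.5 h, then assayed for viability and luciferase.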
row,Structure (SMILES),"activity change, negative = inhibition"
1,COc1cc(S(=O)(=O)Nc2ccccc2)c(OC)cc1N,-13.8% (inactive)
2,COC(OC)OC,0.0668% (inactive)
3,Nc1ccc(F)cc1,-1.16% [at 95 µM] (inactive)
4,C=Cc1ccc(OC(C)=O)cc1,-0.0169% (inactive)

# System: not listed separately
# Assay: qHTS assay to identify small molecule antagonists of the estrogen receptor alpha (ER-alpha) signaling pathway using the BG1 cell line - cell viability counter screen (AID 743081);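 further: compound given together with 17beta-estradiol as the ER stimulus; nearly all actives have a fitted effect of over 45% in size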; further: potency means the concentration at half of the fitted maximal effect
# Details: BG1Luc4E2 viability, CellTiter-Fluor, 22 h; series mostly up to 70.3 µM; activity change, negative = cytotoxicity: at the top concentration
Structure (SMILES),"activity change, negative = cytotoxicity",Potency
O=C(O)CCC(=O)OC[C@@H](NC(=O)C(Cl)Cl)[C@H](O)c1ccc([N+](=O)[O-])cc1,2.38% (inactive),–
Cc1ccc(Cl)cc1N,4.93% [at 95 µM] (inactive),–
O=C(O)c1ccc(O)cc1O,-4.76% [at 95 µM] (inactive),–
CC(CN(CCN(CC(C)OCCO)CC(C)OCCO)CC(C)OCCO)OCCO (stereo unspecified),-19.6% [at 95 µM] (inactive),–
CCC1CCC(CCC(=O)O)C1 (stereo unspecified),-1.9% [at 95 µM] (inactive),–
C1=CCC2CC=CC2C1 (stereo unspecified),1.64% (inactive),–
O=C1OC[C@H](Cc2cccc(O)c2)[C@H]1Cc1cccc(O)c1,8.6% [at 32.5 µM] (inactive),–
O=C1CC[C@@H](C(=O)O)N1,10.9% (inactive),–
Nc1ccc(S(=O)(=O)NCc2ccccc2)cc1,1.56% (inactive),–
CC(=O)C(C)=O,5.09% [at 95 µM] (inactive),–
O=C(O)CCCc1c[nH]c2ccccc12,16.1% (inactive),–
CCCCCC,-1.42% (inactive),–
CC1CCC(C(C)CS)CC1S (stereo unspecified),-0.935% (inactive),–
CC1=CC[C@@]23C[C@@H]1C(C)(C)[C@@H]2CC[C@H]3C,-1.31% (inactive),–
COc1cc(S(=O)(=O)Nc2ccccc2)c(OC)cc1N,1.92% (inactive),–
CCCCCCOC(=O)CCCCC,-0.906% (inactive),–
COc1ccc(C)cc1,-2.53% (inactive),–
COc1ccc(N)c([N+](=O)[O-])c1,3.32% (inactive),–
COC(CC(C)CCCC(C)(C)O)OC (stereo unspecified),5% (inactive),–

Structure (SMILES),"activity change, negative = cytotoxicity",Potency
CC(=O)OCC(=O)[C@@]1(OC(C)=O)[C@@H](C)C[C@H]2[C@@H]3C[C@H](F)C4=CC(=O)C=C[C@]4(C)[C@@]3(F)[C@@H](O)C[C@@]21C,21.1% (inactive),–
CNCc1ccc(NC(=O)c2c[nH]c3c2C(=O)CCC3)cc1,-3.81% (inactive),–
COC(OC)OC,0.573% (inactive),–
CC(C)COC(=O)c1ccc(O)cc1,-20.6% (inactive),–
CCCCCCCCCCCCCOC(=O)CCSCCC(=O)OCCCCCCCCCCCCC,0.6% [at 32.5 µM] (inactive),–
Nc1ccc(F)cc1,9.24% [at 95 µM] (inactive),–
C=Cc1ccc(OC(C)=O)cc1,1.34% (inactive),–
CSSc1ccoc1C,3.37% (inactive),–
CC(C)Cc1ccc(CC(=O)O)cc1,0.479% (inactive),–
CCN(CC)c1ccc(C(=C2C=CC(=[N+](CC)CC)C=C2)c2ccc(S(=O)(=O)O)cc2S(=O)(=O)[O-])cc1,–,30.6 µM (active)
Cc1c[nH]c2ccccc12,7.19% (inactive),–
CC(=O)OCC1=C(C(=O)O)N2C(=O)[C@@H](NC(=O)CSc3ccncc3)[C@H]2SC1,-2.66% (inactive),–
CC(=O)NCCO,-3.91% (inactive),–
O=C(O)CN1C(=O)c2cccc3cccc(c23)C1=O,8.78% (inactive),–
CC(C(=O)O)c1ccc(C(=O)c2cccs2)cc1 (stereo unspecified),0.601% [at 32.5 µM] (inactive),–
CCCCCCC(CO)CCCC (stereo unspecified),3.26% (inactive),–
CC[C@H]1OC(=O)[C@H](C)[C@@H](O[C@H]2C[C@@](C)(OC)[C@@H](O)[C@H](C)O2)[C@H](C)[C@@H](O[C@@H]2O[C@H](C)C[C@H](N(C)C)[C@H]2O)[C@](C)(O)C[C@@H](C)C(=O)[C@H](C)[C@@H](O)[C@]1(C)O,–,inactive
CC1CCCO1 (stereo unspecified),-1.06% (inactive),–

# Molecular target: Aromatase (Homo sapiens) (UniProt P11511)
# Sequence (P11511 whole entry, looked up): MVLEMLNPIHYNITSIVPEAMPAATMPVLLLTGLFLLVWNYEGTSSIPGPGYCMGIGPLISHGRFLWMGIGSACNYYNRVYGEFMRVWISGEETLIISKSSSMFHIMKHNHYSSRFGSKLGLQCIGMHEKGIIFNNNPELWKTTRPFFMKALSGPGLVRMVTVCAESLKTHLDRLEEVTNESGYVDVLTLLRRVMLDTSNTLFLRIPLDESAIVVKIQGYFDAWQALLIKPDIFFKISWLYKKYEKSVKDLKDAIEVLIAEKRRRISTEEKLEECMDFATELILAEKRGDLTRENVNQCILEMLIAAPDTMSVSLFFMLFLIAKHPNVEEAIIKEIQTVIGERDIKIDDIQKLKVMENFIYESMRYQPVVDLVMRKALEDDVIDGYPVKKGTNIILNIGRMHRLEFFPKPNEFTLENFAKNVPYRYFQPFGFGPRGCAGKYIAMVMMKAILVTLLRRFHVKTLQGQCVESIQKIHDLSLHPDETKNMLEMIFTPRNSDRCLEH
# Assay: qHTS assay to identify aromatase inhibitors (AID 743083); further: nearly all actives have a fitted effect of over 55% in size; further: potency means the concentration at half of the fitted maximal effect
# Details: MCF-7 aro ERE, testosterone-driven ERE luciferase, 24 h; series mostly up to 70.3 µM; activity, negative = inhibition: at the top concentration
Structure (SMILES),"activity, negative = inhibition",Potency
O=C(O)CCC(=O)OC[C@@H](NC(=O)C(Cl)Cl)[C@H](O)c1ccc([N+](=O)[O-])cc1,6.05% (inactive),–
Cc1ccc(Cl)cc1N,-1.14% [at 95 µM] (inactive),–
O=C(O)c1ccc(O)cc1O,1.99% [at 95 µM] (inactive),–
CC(CN(CCN(CC(C)OCCO)CC(C)OCCO)CC(C)OCCO)OCCO (stereo unspecified),-3.3% [at 95 µM] (inactive),–
CCC1CCC(CCC(=O)O)C1 (stereo unspecified),-5.84% [at 95 µM] (inactive),–
C1=CCC2CC=CC2C1 (stereo unspecified),6.66% (inactive),–
O=C1OC[C@H](Cc2cccc(O)c2)[C@H]1Cc1cccc(O)c1,3.8% [at 32.5 µM] (inactive),–
O=C1CC[C@@H](C(=O)O)N1,-4.6% (inactive),–
Nc1ccc(S(=O)(=O)NCc2ccccc2)cc1,-0.0306% (inactive),–
CC(=O)C(C)=O,-7.21% [at 95 µM] (inactive),–
O=C(O)CCCc1c[nH]c2ccccc12,-13% (inactive),–
CCCCCC,2.9% (inactive),–
CC1CCC(C(C)CS)CC1S (stereo unspecified),7.2% (inactive),–
CC1=CC[C@@]23C[C@@H]1C(C)(C)[C@@H]2CC[C@H]3C,4.82% (inactive),–
COc1cc(S(=O)(=O)Nc2ccccc2)c(OC)cc1N,20.4% (inactive),–
CCCCCCOC(=O)CCCCC,-2.32% (inactive),–
COc1ccc(C)cc1,-12.9% (inactive),–
COc1ccc(N)c([N+](=O)[O-])c1,12.7% (inactive),–
COC(CC(C)CCCC(C)(C)O)OC (stereo unspecified),13% (inactive),–

Structure (SMILES),"activity, negative = inhibition",Potency
CC(=O)OCC(=O)[C@@]1(OC(C)=O)[C@@H](C)C[C@H]2[C@@H]3C[C@H](F)C4=CC(=O)C=C[C@]4(C)[C@@]3(F)[C@@H](O)C[C@@]21C,55.2% (inactive),–
CNCc1ccc(NC(=O)c2c[nH]c3c2C(=O)CCC3)cc1,25.1% (inactive),–
COC(OC)OC,7.16% (inactive),–
CC(C)COC(=O)c1ccc(O)cc1,21% (inactive),–
CCCCCCCCCCCCCOC(=O)CCSCCC(=O)OCCCCCCCCCCCCC,8.79% [at 32.5 µM] (inactive),–
Nc1ccc(F)cc1,10.3% [at 95 µM] (inactive),–
C=Cc1ccc(OC(C)=O)cc1,12.4% (inactive),–
CSSc1ccoc1C,10.7% (inactive),–
CC(C)Cc1ccc(CC(=O)O)cc1,-1.34% (inactive),–
CCN(CC)c1ccc(C(=C2C=CC(=[N+](CC)CC)C=C2)c2ccc(S(=O)(=O)O)cc2S(=O)(=O)[O-])cc1,–,9.69 µM (active)
Cc1c[nH]c2ccccc12,0.04% (inactive),–
CC(=O)OCC1=C(C(=O)O)N2C(=O)[C@@H](NC(=O)CSc3ccncc3)[C@H]2SC1,13.7% (inactive),–
CC(=O)NCCO,16.5% (inactive),–
O=C(O)CN1C(=O)c2cccc3cccc(c23)C1=O,1.13% (inactive),–
CC(C(=O)O)c1ccc(C(=O)c2cccs2)cc1 (stereo unspecified),14.6% [at 32.5 µM] (inactive),–
CCCCCCC(CO)CCCC (stereo unspecified),-13.5% (inactive),–
CC[C@H]1OC(=O)[C@H](C)[C@@H](O[C@H]2C[C@@](C)(OC)[C@@H](O)[C@H](C)O2)[C@H](C)[C@@H](O[C@@H]2O[C@H](C)C[C@H](N(C)C)[C@H]2O)[C@](C)(O)C[C@@H](C)C(=O)[C@H](C)[C@@H](O)[C@]1(C)O,–,inactive
CC1CCCO1 (stereo unspecified),-15.7% (inactive),–
